Data: ChEMBL document CHEMBL4513216, “Probing the Open Global Health Chemical Diversity Library for Multistage-Active Starting Points for Next-Generation Antimalarials” (ACS Infect Dis, 2020)
The campaign covered roughly 69,000 compounds. About 8,600 (12%) showed an effect of 50% or more. For the sample, strong results were picked, then their nearest neighbours and some compounds at random.

tested on: Plasmodium berghei; assay: Screen against P. berghei liver stage (PbLuc), transformed with Luciferase, at 10uM; type: functional, HepG2; details: tested at 10 uM

| SMILES | INHIBITION [%] |
| --- | --- |
| Cn1cccc1C(=O)N1C[C@H]2CN(CC3CC3)C(=O)[C@H]2C1 | 2.26 |
| Cc1noc(Cl)c1CCC(=O)N1CCN(c2ccccc2)CC1 | 26.5 |
| CC(Cc1cccnc1)Nc1ncnc2cccc(F)c12 (stereo not given) | -3.43 |
| O=C(Nc1nnc(C(F)F)s1)NC(CCO)c1cccs1 (stereo not given) | 13.8 |
| Cc1ccc2nccc(C(=O)N3CCOC(CCN(C)C)C3)c2c1 (stereo not given) | 43.9 |
| CN1CCC(C)(CN(C)C(=O)c2ccc(CCC(C)(C)O)cc2)C1 (stereo not given) | 1.71 |
| O=C(Nc1cnn(Cc2ccccc2)c1)N1CCN(CCO)CC1 | -26.8 |
| CCOCC1CN(Cc2cnn(C)c2)Cc2ncn(C)c21 (stereo not given) | 36.9 |
| Cc1noc2ncnc(NC(CC(C)(C)C)c3cccnc3)c12 (stereo not given) | 23.5 |
| O=C1CCCC2=Nc3nonc3NC(c3ccccc3Cl)C12 (stereo not given) | 12.3 |
| Cc1nc(NC2CC(C)(C)NC(C)(C)C2)c2c(n1)c(C)nn2C | -7.83 |
| COc1cccc(Nc2nc(C3CCNCC3)c3sc(C)c(C)n23)c1 | 23.12 |
| N#Cc1cccc(C(=O)NS(=O)(=O)c2ccc(C#N)c(Cl)c2)c1 | 50.7 |
| O=C(CO)N1CCCn2nnc(Cn3cccn3)c2C1 | 12.1 |
| CSc1cccc(CN(C)C(=O)Cn2ncc(N(C)C)cc2=O)c1 | 4.64 |
| O=C(c1ccsc1)N1CCc2nnc(COc3cncnc3)n2CC1 | 53.9 |
| Cc1cc(CN(C)CC2CCCCC2)no1 | 23.1 |
| CN(Cc1ccsc1)C(=O)Nc1ccc(N(C)C)nc1 | 33.8 |
| O=C(CCc1ccccc1)N1C[C@@H]2CN(Cc3ccoc3)CCO[C@@H]2C1 | 29.9 |
| COc1ccc(-c2cc(C3=NC(=CN4CCN(C)CC4)NO3)[nH]n2)cc1 | 40.7 |
| CC1=C(C(=O)N(C)Cc2noc3c2CCCC3)C(C)NC(=O)N1 (stereo not given) | 11.8 |
| c1ccc(OC2COC3(CCN(CC4CC4)CC3)C2)nc1 (stereo not given) | 53.2 |
| CCc1n[nH]c(C2CN(C(=O)CCOCC(F)(F)F)CCO2)n1 (stereo not given) | 1.45 |
| Cc1cccc(CNC(Cc2ccsc2)c2nccs2)n1 (stereo not given) | -24.4 |

| SMILES | INHIBITION [%] |
| --- | --- |
| CN(C)CC(=O)N1CCC2(CC1)CN(Cc1ccccc1)C2 | 33.4 |
| CNc1cc(C)nc(-c2cc(NC)nc3[nH]ccc23)n1 | -8.51 |
| Oc1cc(C2CCCCN2C2CCCC2)nc(-c2ccncc2)n1 (stereo not given) | 16.5 |
| CC(C)N(C(=O)c1ccccc1-c1nc2c([nH]1)CCNC2)C(C)C | 54.5 |
| CC(C)c1nccc(CN2CCCC(O)(CN(C)C)CC2)n1 (stereo not given) | -3.55 |
| O=C(CCc1nccs1)N1CCN(c2ccccn2)CC1 | 51.1 |
| CCn1c(C2CCCN(Cc3cc(C)cc(C)c3)C2)nn(C)c1=O (stereo not given) | -17.8 |
| CN(CCOc1ccccc1)C(=O)Nc1cccn(C)c1=O | 82.4 |
| Cc1cc(C)c2c(C(=O)N(C)C)cc(-c3cnc(N)nc3)nc2c1 | 5.91 |
| CN(C)C(=O)CN1CCCC1c1cccc(Cc2ccccc2F)n1 (stereo not given) | 42.6 |
| O=C1NCC2(CCCN(Cc3ccncc3)C2)Oc2ccccc21 (stereo not given) | 36.4 |
| O=C(CC1CC1)N1CCC2(COCc3cnc(N4CCOCC4)nc32)C1 (stereo not given) | 61.4 |
| CN(C)C(=O)CN1C(=O)CCC12CCN(Cc1ccsc1)CC2 | 17.4 |
| O=c1c(NCCc2ccc(O)cc2)c(NCc2ccccn2)c1=O | 23.7 |
| CCC(=O)N1CCCC(C(=O)c2cnn(-c3ccc(F)cc3)c2N)C1 (stereo not given) | 56.3 |
| CC(C)C(=O)N1CCCC([C@@H]2C[C@H](C(F)F)n3ncnc3N2)C1 (stereo not given in full) | 5.295 |
| COc1ccccc1Nc1nc2c(s1)C(=O)CN(C(=O)CC(C)C)C2 | 59 |
| CCC(Nc1cccc(OC)c1)C(=O)NCc1ccc2c(c1)OCO2 (stereo not given) | 36.4 |
| COc1ccc(CCN(C)CCS(=O)(=O)c2ccc(Cl)cc2)cc1OC | 63.7 |
| CC[C@@H]1C[C@H](C(F)(F)F)n2nc(C3CCN(S(=O)(=O)CC)CC3)cc2N1 | 46 |
| c1ccc2nc(CN3CCCC3c3noc(C4CC4)n3)ccc2c1 (stereo not given) | 54.7 |
| CNS(=O)(=O)c1c(C)sc2ccccc12 | -77.9 |
| CC(C)NC(=O)N1CC[C@H]2[C@H]1CCN2c1ncccn1 | -44.2 |
| O=C(O)c1ccc(=O)n(CC(c2ccc(F)cc2)N2CCCCCC2)c1 (stereo not given) | 14.65 |

| SMILES | INHIBITION [%] |
| --- | --- |
| Cc1nn(C)c(C)c1C1CCCN1C(=O)c1ccc2c(c1)OCCO2 (stereo not given) | -45.9 |
| Cc1ccc(S(=O)(=O)N(CC2CCOC2)C2CC2)cc1N(C)C (stereo not given) | 17.1 |
| CN(C)CC(=O)N1Cc2nnn(C)c2C(COCc2ccccn2)C1 (stereo not given) | -27.9 |
| CS(=O)(=O)N1CCOCC12CCN(Cc1ccoc1)CC2 | 34.5 |
| O=C(C1CCOCC1)N1CC[C@@H](O)[C@@H]1Cc1ccncc1 | -2.35 |
| CSCC[C@@H](CO)Nc1ccc(-c2nc(-c3ccccc3C)no2)cn1 | 36.5 |
| COc1cccc2ccc(CN3CCN(c4ccncc4)CC3)nc12 | 25.3 |
| Cn1cc([C@@H]2CN(S(C)(=O)=O)C[C@H]2N)c2ccncc21 | -10.795 |
| CCN(C(=O)c1ccc2nnc(C3CCN(C(C)=O)C3)n2c1)C(C)C (stereo not given) | 50.3 |
| CN(C)C(=O)COc1ccccc1CN1CCCC2(C1)CN(C)C(=O)O2 (stereo not given) | 57.5 |
| O=C1CCN(Cc2cnc3c(-c4ccccc4)cnn3c2)CCN1 | 29.2 |
| Cc1cccc(OCCCN2CCC(N(C)Cc3noc(C)n3)C2)c1 (stereo not given) | 1.75 |
| O=C(c1ncncc1Cl)N1CCN(c2ccc(Cl)cc2)CC1 | 44 |
| CN(C(=O)c1cccnc1)C1CCCN(CCc2ccccc2)C1 (stereo not given) | 42.2 |
| CCNc1cc2c(nn1)CCN(C(=O)c1ccc(CNC(C)=O)o1)C2 | -21.7 |
| Cc1nc(-c2ccc(CO)cc2)cc(C2CCNCC2)n1 | 23.9 |
| CN(C)Cc1ccnc(C2CCCN2Cc2ccncc2)n1 (stereo not given) | 40.4 |
| Cn1c(=O)c2c(n3ncnc13)NC(=O)CC2c1ccc(F)cc1 (stereo not given) | 54 |
| CCCC(=O)NC1CCCN(Cc2cccs2)C1 (stereo not given) | 7.24 |
| OCCN1CC2(CCN(CC3CC3)CC2)c2ccccc21 | 26 |
| Cc1nnc(CN(C)CC2CCCN2c2cccnn2)o1 (stereo not given) | 19.5 |
| Cc1cnc(C(=O)N2CC[C@H]3[C@@H]2CCC(=O)N3c2cccnc2)cn1 | 40.4 |
